This is an account of results in the supplement of paper PMC7411054.

Details in all cases: treatment time: 24 h
Assay [1] has as its system A549-GM130-SQSTM1. Kind of assay: lowest phenotypically active concentration; higher = less potent. In a few lines: (§1)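 Each of fifteen gene-edited A549, HepG2 and WPMY1 reporter lines, marked with BFP for segmentation and GFP and RFP/FusionRed, was treated in four wells at 0.3, 1, 3 or 9 µM for 24 h prior to live imaging. Normalisation of per-well live-cell features used solvent control wells. Deviation needed ≥3 of 4 wells beyond the 95th percentile of control Euclidean distances, and reproducibility needed a median replicate Pearson correlation above the 95th percentile of non-replicates. Both were required for phenotypic activity.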

Another assay concerns A549-ACTB-RAB5A. Kind of assay: phenotypically active (imaging signature differs from DMSO and reproducible) at any of 0.3-9 uM (binary (1 = active, 0 = inactive)); higher = active. In outline: as §1
For the next assay, the system named is A549-CANX-COX4. The description is as above. In a few lines:
as §1

Assay [2] has as its system A549-GM130-SQSTM1. Described as above. In a few lines:
as §1

A further assay concerns A549-TP53BP1-CLTA. Described as above. In outline: as §1
Another assay relates to A549-TUBA1B-RELA. The description is as above. In outline:
as §1

The subject of the next assay is HepG2-ACTB-RAB5A. The assay is described as above. In outline:
as §1

In the next assay the test system is HepG2-CANX-COX4. The description is as above. In outline:
as §1

Assay [3] deals with HepG2-GM130-SQSTM1. Described as above. In outline:
as §1

For a further assay, the system named is HepG2-TP53BP1-CLTA. The assay is described as above. In outline: as §1
Assay [4] has as its system HepG2-TUBA1B-RELA. The description is as above. In outline:
as §1

The next assay relates to WPMY1-ACTB-RAB5A. The description is as above. In a few lines:
as §1

Another assay has as its system WPMY1-CANX-COX4. The description is as above. In a few lines: as §1
The test system of assay [5] is WPMY1-GM130-SQSTM1. Described as above. In a few lines:
as §1

Assay [6] concerns WPMY1-TP53BP1-CLTA. The assay is described as above. In outline:
as §1

In another assay the test system is WPMY1-TUBA1B-RELA. The assay is described as above. In outline: as §1
Assay [7] concerns HepG2-GM130-SQSTM1. The assay can be described thus: lowest phenotypically active concentration; higher = less potent. In outline:
as §1

The subject of assay [8] is HepG2-TUBA1B-RELA. Described as above. In outline:
as §1

The subject of assay [9] is WPMY1-GM130-SQSTM1. The assay is described as above. In a few lines:
as §1

The test system of assay [10] is WPMY1-TP53BP1-CLTA. The description is as above. In outline: as §1

Counter-ions that a name gives are not always drawn.

On to `CC(C)(C)c1cc(C=C(C#N)C#N)cc(Br)c1O`, for which, in the assay on A549-GM130-SQSTM1 [1], the “lowest phenotypically active concentration” value turned out to be 9 µM. In addition, the phenotypically active is 0 (inactive) with A549-ACTB-RAB5A; 0 (inactive) in the assay on A549-CANX-COX4; 1 (active) with A549-GM130-SQSTM1 [2]; 0 (inactive) in the assay with A549-TP53BP1-CLTA; 0 (inactive) in the assay on A549-TUBA1B-RELA; 0 (inactive) in the assay with HepG2-ACTB-RAB5A. Moreover, the phenotypically active in the assay on HepG2-CANX-COX4, in the assay with HepG2-GM130-SQSTM1 [3], in the assay with HepG2-TP53BP1-CLTA, in the assay on HepG2-TUBA1B-RELA [4], in the assay on WPMY1-ACTB-RAB5A and with WPMY1-CANX-COX4 was 0 (inactive) throughout. Further, the phenotypically active in the assay with WPMY1-GM130-SQSTM1 [5], with WPMY1-TP53BP1-CLTA [6] and in the assay with WPMY1-TUBA1B-RELA was 0 (inactive) in each case.
For `CC[C@@H](C)C(=O)O[C@H]1[C@H](O)[C@H]2[C@@H](CN3C[C@@H](C)CC[C@H]3[C@@]2(C)O)C2C[C@]34O[C@]5(O)[C@@H](OC(=O)[C@](C)(O)CC)CC[C@@]3(C)[C@@H]5[C@@H](OC(C)=O)[C@@H](OC(C)=O)[C@H]4[C@@]21O` (stereo partly specified) [Protoveratrine A], the “lowest phenotypically active concentration” value with A549-GM130-SQSTM1 [1] amounted to 3 µM. The phenotypically active with A549-ACTB-RAB5A was 0 (inactive); with A549-CANX-COX4 it was 0 (inactive); with A549-GM130-SQSTM1 [2] it was 1 (active); in the assay with A549-TP53BP1-CLTA, 0 (inactive); in the assay on A549-TUBA1B-RELA, 0 (inactive); with HepG2-ACTB-RAB5A, 0 (inactive). In addition, the phenotypically active in the assay on HepG2-CANX-COX4, in the assay with HepG2-GM130-SQSTM1 [3], in the assay on HepG2-TP53BP1-CLTA, in the assay with HepG2-TUBA1B-RELA [4], with WPMY1-ACTB-RAB5A and in the assay on WPMY1-CANX-COX4 was 0 (inactive) in each case. Further, the phenotypically active in the assay on WPMY1-GM130-SQSTM1 [5], in the assay on WPMY1-TP53BP1-CLTA [6] and in the assay with WPMY1-TUBA1B-RELA was 0 (inactive) each time.
In the case of `CC[C@H]1CN2CCc3cc(OC)c(OC)cc3[C@@H]2C[C@@H]1C[C@H]1NCCc2cc(OC)c(OC)cc21` [emetine], the “lowest phenotypically active concentration” value in the assay with A549-GM130-SQSTM1 [1], in the assay on HepG2-GM130-SQSTM1 [7], in the assay on HepG2-TUBA1B-RELA [8], in the assay on WPMY1-GM130-SQSTM1 [9] and in the assay on WPMY1-TP53BP1-CLTA [10] was at most 0.3 µM each time. Moreover, the phenotypically active in the assay on A549-ACTB-RAB5A, in the assay with A549-CANX-COX4, in the assay with A549-GM130-SQSTM1 [2], in the assay with A549-TP53BP1-CLTA, in the assay with A549-TUBA1B-RELA and in the assay with HepG2-ACTB-RAB5A was 1 (active) each time. Moreover, the phenotypically active in the assay with HepG2-CANX-COX4, in the assay with HepG2-GM130-SQSTM1 [3], in the assay on HepG2-TP53BP1-CLTA, in the assay with HepG2-TUBA1B-RELA [4], with WPMY1-ACTB-RAB5A and in the assay with WPMY1-CANX-COX4 was 1 (active) each time. In addition, the phenotypically active with WPMY1-GM130-SQSTM1 [5], with WPMY1-TP53BP1-CLTA [6] and with WPMY1-TUBA1B-RELA was 1 (active) each time.
Take `O=C(NCCN1CCC2(CC1)C(=O)NCN2c1cccc(F)c1)c1ccc(F)c(F)c1` [ML 298 hydrochloride]: the “lowest phenotypically active concentration” value with A549-GM130-SQSTM1 [1], in the assay on HepG2-GM130-SQSTM1 [7], in the assay on HepG2-TUBA1B-RELA [8] and in the assay on WPMY1-GM130-SQSTM1 [9] was 9 µM each time. Further, the phenotypically active in the assay on A549-ACTB-RAB5A, in the assay on A549-CANX-COX4, in the assay on A549-GM130-SQSTM1 [2], with A549-TP53BP1-CLTA, with A549-TUBA1B-RELA and in the assay on HepG2-ACTB-RAB5A was 1 (active) in each case. For the same molecule, the phenotypically active in the assay with HepG2-CANX-COX4 is 0 (inactive); in the assay on HepG2-GM130-SQSTM1 [3], 1 (active); with HepG2-TP53BP1-CLTA, 1 (active); in the assay on HepG2-TUBA1B-RELA [4], 1 (active); with WPMY1-ACTB-RAB5A, 1 (active); with WPMY1-CANX-COX4, 1 (active). The results for the phenotypically active in the assay with WPMY1-GM130-SQSTM1 [5], in the assay with WPMY1-TP53BP1-CLTA [6] and in the assay on WPMY1-TUBA1B-RELA were 1 (active), 0 (inactive) and 1 (active), respectively.
As to `COC1=CC(C)=C[C@@H](C)[C@@H](O)[C@@H](C)CC(C)=CC=C[C@H](OC)[C@@H]([C@@H](C)[C@@H](O)[C@H](C)[C@@]2(O)C[C@@H](O)[C@H](C)[C@@H](C(C)C)O2)OC1=O` [Bafilomycin A1], the “lowest phenotypically active concentration” value in the assay with A549-GM130-SQSTM1 [1] was at most 0.3 µM; in the assay with HepG2-GM130-SQSTM1 [7], 3 µM; in the assay with HepG2-TUBA1B-RELA [8] it was 3 µM; in the assay on WPMY1-GM130-SQSTM1 [9], 1 µM; in the assay with WPMY1-TP53BP1-CLTA [10] it was 3 µM. Moreover, the phenotypically active in the assay on A549-ACTB-RAB5A, with A549-CANX-COX4, with A549-GM130-SQSTM1 [2], with A549-TP53BP1-CLTA, in the assay on A549-TUBA1B-RELA and in the assay with HepG2-ACTB-RAB5A was 1 (active) throughout. In addition, the phenotypically active in the assay on HepG2-CANX-COX4, in the assay on HepG2-GM130-SQSTM1 [3], in the assay on HepG2-TP53BP1-CLTA, in the assay on HepG2-TUBA1B-RELA [4], in the assay with WPMY1-ACTB-RAB5A and in the assay with WPMY1-CANX-COX4 was 1 (active) in each case. For the same molecule, the phenotypically active with WPMY1-GM130-SQSTM1 [5], in the assay on WPMY1-TP53BP1-CLTA [6] and in the assay on WPMY1-TUBA1B-RELA was 1 (active) in each case.
